# How the values were obtained:
# Test in all cases: DAPPL (digital affinity profiling via proximity ligation, sequencing); 10 mM Tris-HCl pH 7.5, 50 mM NaCl, 1 mM DTT, 4% glycerol, room temperature, 30 min; GST-TFs on glutathione beads, 16-mer random dsDNA library, 0.1% formaldehyde crosslink after washing; high values mean tight binding
# FEV = biological target: T1, FEV (Homo sapiens, UniProt Q99581 1-238); conditions: protein: recombinant; tags: N-terminal GST; dsDNA, one strand shown
# T1 sequence: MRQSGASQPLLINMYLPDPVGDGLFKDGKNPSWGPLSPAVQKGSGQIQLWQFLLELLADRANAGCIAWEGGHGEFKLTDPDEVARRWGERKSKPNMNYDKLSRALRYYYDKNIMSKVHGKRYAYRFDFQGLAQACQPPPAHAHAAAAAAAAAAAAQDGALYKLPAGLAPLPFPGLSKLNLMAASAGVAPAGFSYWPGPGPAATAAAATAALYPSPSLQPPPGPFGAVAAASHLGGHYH
# Procedure, shortened: (§1)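 Human transcription factors were made in yeast as GST fusions, captured on glutathione beads and barcoded with DNA. With a tag-only sample included, the pool was incubated with 200 nmole of a random double-stranded 16-mer DNA library in Tris/NaCl/DTT/glycerol buffer at room temperature for 30 min, then crosslinked with 0.1% formaldehyde after washing, ligated by proximity, amplified and sequenced. For binding signal, each hexamer's read frequency for a factor is divided by its frequency for the tag-only sample.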
# ETV5 = ETV5 (Homo sapiens, UniProt P41161 1-510); conditions: protein: recombinant; tags: N-terminal GST; dsDNA, one strand shown
# Procedure, shortened: as §1
# HSF1 = HSF1 (Homo sapiens, UniProt Q00613 1-529); conditions: protein: recombinant; tags: N-terminal GST; chain copies: 3; dsDNA, one strand shown
# Procedure, shortened: as §1
# SPIC = biological target: T2, SPIC (Homo sapiens, UniProt Q8N5J4 1-248); conditions: protein: recombinant; tags: N-terminal GST; dsDNA, one strand shown
# T2 sequence: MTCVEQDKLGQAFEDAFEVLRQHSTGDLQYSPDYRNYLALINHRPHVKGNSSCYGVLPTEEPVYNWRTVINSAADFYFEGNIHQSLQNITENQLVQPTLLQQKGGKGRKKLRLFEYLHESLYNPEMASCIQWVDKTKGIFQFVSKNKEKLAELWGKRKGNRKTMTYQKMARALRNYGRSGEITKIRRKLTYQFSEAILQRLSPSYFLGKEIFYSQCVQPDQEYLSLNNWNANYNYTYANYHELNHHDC
# Procedure, shortened: as §1
# ELF4 = ELF4 (Homo sapiens, UniProt Q99607 1-663); conditions: protein: recombinant; tags: N-terminal GST; dsDNA, one strand shown
# Procedure, shortened: as §1
# ELK4 = biological target: T3, ELK4 (Homo sapiens, UniProt P28324-2 1-405); conditions: protein: recombinant; tags: N-terminal GST; dsDNA, one strand shown
# T3 sequence: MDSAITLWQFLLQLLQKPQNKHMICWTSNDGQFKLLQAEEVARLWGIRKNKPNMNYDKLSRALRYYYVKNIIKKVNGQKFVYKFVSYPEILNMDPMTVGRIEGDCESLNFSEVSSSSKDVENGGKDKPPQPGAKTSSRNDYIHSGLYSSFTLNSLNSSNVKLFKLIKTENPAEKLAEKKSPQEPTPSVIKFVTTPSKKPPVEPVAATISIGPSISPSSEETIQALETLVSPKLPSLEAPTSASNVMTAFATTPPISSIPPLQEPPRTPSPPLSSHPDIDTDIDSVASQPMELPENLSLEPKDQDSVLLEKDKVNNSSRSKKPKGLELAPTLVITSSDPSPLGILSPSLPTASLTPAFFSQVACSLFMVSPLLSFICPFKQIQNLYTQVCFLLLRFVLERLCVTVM
# Procedure, shortened: as §1
# ETV2 = biological target: T4, ETV2 (Homo sapiens, UniProt O00321 1-342); conditions: protein: recombinant; tags: N-terminal GST; dsDNA, one strand shown
# T4 sequence: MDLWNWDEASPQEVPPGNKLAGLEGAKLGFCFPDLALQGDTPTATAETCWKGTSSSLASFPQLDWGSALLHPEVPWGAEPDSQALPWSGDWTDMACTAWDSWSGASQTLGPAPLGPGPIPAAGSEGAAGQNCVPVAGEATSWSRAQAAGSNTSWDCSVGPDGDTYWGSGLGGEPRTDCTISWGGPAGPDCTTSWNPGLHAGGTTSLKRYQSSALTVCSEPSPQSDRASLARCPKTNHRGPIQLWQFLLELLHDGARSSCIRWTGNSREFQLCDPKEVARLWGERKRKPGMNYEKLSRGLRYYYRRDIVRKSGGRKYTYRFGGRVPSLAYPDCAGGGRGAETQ
# Procedure, shortened: as §1
# ELF3 = biological target: T5, ELF3 (Homo sapiens, UniProt P78545 1-371); conditions: protein: recombinant; tags: N-terminal GST; dsDNA, one strand shown
# T5 sequence: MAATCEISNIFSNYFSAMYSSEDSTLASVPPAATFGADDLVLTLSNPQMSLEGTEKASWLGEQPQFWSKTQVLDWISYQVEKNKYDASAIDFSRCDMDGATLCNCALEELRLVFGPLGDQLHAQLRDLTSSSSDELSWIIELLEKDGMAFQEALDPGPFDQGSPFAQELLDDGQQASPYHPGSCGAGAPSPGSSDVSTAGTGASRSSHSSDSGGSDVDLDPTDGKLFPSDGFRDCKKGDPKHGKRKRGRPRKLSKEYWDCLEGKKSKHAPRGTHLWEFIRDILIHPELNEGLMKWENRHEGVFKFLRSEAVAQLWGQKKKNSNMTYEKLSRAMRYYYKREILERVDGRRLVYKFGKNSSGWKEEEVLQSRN
# Procedure, shortened: as §1
# CRX = CRX (Homo sapiens, UniProt O43186 1-299); conditions: protein: recombinant; tags: N-terminal GST; dsDNA, one strand shown
# Procedure, shortened: as §1
# ETV1 = ETV1 (Homo sapiens, UniProt P50549 1-477); conditions: protein: recombinant; tags: N-terminal GST; dsDNA, one strand shown
# Procedure, shortened: as §1
# ERF = biological target: T6, ERF (Homo sapiens, UniProt P50548 1-548); conditions: protein: recombinant; tags: N-terminal GST; dsDNA, one strand shown
# T6 sequence: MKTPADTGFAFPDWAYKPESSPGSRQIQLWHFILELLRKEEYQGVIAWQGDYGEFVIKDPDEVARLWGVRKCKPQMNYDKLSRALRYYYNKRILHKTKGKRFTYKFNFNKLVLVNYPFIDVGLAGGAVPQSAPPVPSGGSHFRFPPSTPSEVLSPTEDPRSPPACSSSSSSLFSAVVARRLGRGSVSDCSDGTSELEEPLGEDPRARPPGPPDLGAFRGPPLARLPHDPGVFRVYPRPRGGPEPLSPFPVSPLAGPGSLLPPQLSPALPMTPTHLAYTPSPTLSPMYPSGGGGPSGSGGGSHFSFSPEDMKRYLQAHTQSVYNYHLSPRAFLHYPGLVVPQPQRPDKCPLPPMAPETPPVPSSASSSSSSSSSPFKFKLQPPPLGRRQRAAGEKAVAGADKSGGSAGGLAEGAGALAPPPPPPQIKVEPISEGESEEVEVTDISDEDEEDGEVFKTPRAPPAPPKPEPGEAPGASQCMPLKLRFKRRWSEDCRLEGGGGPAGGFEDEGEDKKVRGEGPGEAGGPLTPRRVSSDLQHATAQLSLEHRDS
# Procedure, shortened: as §1
# ETV3L = biological target: T7, ETV3L (Homo sapiens, UniProt Q6ZN32 1-361); conditions: protein: recombinant; tags: N-terminal GST; dsDNA, one strand shown
# T7 sequence: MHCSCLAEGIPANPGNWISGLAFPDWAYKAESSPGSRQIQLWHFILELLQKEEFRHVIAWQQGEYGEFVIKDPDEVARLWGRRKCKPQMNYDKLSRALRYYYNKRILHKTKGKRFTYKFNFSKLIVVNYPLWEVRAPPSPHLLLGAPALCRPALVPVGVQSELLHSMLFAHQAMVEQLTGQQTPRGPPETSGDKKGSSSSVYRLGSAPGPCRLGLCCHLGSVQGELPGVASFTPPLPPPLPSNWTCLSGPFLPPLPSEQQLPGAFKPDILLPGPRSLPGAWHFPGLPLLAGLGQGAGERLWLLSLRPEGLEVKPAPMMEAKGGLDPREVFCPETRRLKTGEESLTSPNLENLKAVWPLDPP
# Procedure, shortened: as §1
# ETS2 = biological target: T8, ETS2 (Homo sapiens, UniProt P15036 1-469); conditions: protein: recombinant; tags: N-terminal GST; dsDNA, one strand shown
# T8 sequence: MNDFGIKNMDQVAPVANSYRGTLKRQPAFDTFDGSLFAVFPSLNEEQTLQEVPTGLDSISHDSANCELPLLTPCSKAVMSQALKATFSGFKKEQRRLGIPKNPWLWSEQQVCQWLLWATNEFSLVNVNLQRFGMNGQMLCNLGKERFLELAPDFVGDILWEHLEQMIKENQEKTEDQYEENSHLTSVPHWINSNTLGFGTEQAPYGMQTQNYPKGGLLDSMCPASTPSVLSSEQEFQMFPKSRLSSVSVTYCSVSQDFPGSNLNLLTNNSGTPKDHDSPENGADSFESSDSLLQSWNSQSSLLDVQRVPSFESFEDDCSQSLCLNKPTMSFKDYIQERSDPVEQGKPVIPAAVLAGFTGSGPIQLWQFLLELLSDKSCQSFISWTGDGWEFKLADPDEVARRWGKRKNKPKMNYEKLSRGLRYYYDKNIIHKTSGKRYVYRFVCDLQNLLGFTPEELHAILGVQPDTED
# Procedure, shortened: as §1
# SPDEF = biological target: T9, SPDEF (Homo sapiens, UniProt O95238 1-335); conditions: protein: recombinant; tags: N-terminal GST; dsDNA, one strand shown
# T9 sequence: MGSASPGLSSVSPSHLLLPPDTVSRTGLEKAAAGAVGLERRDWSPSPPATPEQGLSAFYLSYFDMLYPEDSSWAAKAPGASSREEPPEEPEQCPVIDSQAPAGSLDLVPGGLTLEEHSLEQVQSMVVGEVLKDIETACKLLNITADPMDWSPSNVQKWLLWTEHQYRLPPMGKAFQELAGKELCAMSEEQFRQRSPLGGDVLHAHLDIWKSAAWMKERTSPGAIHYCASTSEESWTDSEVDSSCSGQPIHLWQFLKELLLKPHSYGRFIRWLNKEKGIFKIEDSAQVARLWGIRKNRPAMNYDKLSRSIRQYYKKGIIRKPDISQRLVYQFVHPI
# Procedure, shortened: as §1
# ETV7 = biological target: T10, ETV7 (Homo sapiens, UniProt Q9Y603 1-341); conditions: protein: recombinant; tags: N-terminal GST; dsDNA, one strand shown
# T10 sequence: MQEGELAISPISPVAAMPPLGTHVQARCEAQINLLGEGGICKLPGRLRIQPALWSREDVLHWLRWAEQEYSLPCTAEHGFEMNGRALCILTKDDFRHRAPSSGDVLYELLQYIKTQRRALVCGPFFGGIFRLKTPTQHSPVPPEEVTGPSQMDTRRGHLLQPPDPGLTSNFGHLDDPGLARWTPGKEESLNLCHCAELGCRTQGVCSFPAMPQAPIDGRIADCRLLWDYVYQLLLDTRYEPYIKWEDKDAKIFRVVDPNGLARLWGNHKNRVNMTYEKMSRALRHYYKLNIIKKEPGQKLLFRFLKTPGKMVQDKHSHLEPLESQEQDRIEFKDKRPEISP
# Procedure, shortened: as §1
# ELF5 = biological target: T11, ELF5 (Homo sapiens, UniProt Q9UKW6-2 1-255); conditions: protein: recombinant; tags: N-terminal GST; dsDNA, one strand shown
# T11 sequence: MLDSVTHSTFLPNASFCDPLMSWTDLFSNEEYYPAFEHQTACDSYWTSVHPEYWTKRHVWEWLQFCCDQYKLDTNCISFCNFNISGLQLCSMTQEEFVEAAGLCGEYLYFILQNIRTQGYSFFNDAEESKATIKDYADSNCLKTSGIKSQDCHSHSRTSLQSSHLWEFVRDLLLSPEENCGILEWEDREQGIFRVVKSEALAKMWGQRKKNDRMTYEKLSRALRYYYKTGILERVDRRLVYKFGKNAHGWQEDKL
# Procedure, shortened: as §1
# ETV3 = biological target: T12, ETV3 (Homo sapiens, UniProt P41162-2 1-143); conditions: protein: recombinant; tags: N-terminal GST; dsDNA, one strand shown
# T12 sequence: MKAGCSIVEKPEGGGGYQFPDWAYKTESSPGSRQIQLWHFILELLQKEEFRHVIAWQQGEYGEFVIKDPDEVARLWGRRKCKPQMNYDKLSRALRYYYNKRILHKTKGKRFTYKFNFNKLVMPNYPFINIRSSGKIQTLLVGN
# Procedure, shortened: as §1
# ETV6 = ETV6 (Homo sapiens, UniProt P41212 1-452); conditions: protein: recombinant; tags: N-terminal GST; dsDNA, one strand shown
# Procedure, shortened: as §1
# ETV1, sequence (P50549 whole entry): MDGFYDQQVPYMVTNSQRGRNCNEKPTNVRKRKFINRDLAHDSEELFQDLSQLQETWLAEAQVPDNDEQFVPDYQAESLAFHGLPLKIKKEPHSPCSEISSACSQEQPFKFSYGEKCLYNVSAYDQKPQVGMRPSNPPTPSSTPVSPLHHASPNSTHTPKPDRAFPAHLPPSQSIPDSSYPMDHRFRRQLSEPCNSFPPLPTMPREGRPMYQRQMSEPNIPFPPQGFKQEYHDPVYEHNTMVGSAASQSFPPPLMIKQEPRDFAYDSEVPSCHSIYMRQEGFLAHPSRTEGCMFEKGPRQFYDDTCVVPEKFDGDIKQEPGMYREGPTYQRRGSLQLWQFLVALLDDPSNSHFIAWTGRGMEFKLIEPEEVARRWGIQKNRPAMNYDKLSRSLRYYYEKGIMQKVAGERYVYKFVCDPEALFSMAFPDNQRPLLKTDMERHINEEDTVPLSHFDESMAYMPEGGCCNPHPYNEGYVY
# ETV5, sequence (P41161 whole entry): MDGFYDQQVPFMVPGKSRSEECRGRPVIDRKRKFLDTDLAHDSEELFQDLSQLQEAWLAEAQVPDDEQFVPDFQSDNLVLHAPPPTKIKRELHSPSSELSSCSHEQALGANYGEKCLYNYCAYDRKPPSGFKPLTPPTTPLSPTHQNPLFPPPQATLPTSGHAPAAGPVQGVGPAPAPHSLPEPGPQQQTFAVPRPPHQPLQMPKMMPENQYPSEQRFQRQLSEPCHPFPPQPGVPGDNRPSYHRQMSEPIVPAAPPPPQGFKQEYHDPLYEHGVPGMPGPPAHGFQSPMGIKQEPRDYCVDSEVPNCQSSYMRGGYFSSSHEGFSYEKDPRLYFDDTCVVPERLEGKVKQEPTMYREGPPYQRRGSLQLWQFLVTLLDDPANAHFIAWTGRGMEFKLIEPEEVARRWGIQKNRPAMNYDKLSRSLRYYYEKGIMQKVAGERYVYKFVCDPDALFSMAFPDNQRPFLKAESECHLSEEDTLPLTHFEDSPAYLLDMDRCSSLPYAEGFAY
# HSF1, sequence (Q00613 whole entry): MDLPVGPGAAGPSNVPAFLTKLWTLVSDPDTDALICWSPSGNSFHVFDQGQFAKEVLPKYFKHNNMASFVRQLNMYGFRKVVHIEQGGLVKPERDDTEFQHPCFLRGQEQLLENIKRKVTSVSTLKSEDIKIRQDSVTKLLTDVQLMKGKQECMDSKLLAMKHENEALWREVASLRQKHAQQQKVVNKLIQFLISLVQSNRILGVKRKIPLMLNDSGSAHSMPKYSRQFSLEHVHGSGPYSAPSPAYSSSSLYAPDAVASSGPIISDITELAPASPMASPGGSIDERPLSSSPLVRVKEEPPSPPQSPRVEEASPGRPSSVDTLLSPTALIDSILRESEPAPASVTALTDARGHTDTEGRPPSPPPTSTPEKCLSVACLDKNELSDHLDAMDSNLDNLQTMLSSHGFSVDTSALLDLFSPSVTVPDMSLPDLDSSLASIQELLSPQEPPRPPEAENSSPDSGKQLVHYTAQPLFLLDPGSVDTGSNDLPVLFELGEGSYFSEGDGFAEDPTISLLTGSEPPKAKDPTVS
# ELF4, sequence (Q99607 whole entry): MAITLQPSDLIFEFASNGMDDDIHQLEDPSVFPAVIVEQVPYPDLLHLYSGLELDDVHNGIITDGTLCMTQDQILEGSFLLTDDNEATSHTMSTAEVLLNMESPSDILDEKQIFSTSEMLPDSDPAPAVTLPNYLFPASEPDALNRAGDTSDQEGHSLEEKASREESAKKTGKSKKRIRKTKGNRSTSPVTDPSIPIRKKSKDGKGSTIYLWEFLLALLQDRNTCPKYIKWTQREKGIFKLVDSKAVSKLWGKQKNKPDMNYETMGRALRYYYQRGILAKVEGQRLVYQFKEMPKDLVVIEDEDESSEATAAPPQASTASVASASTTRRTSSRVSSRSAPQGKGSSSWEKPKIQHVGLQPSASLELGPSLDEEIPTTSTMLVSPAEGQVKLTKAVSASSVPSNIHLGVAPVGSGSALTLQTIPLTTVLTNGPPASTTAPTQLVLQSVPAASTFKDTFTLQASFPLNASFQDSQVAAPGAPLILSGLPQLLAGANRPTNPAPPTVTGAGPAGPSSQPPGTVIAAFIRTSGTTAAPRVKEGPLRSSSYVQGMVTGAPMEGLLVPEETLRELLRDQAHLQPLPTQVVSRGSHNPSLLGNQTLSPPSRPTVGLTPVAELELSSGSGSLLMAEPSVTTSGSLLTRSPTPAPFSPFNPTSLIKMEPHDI
# ETV6, sequence (P41212 whole entry): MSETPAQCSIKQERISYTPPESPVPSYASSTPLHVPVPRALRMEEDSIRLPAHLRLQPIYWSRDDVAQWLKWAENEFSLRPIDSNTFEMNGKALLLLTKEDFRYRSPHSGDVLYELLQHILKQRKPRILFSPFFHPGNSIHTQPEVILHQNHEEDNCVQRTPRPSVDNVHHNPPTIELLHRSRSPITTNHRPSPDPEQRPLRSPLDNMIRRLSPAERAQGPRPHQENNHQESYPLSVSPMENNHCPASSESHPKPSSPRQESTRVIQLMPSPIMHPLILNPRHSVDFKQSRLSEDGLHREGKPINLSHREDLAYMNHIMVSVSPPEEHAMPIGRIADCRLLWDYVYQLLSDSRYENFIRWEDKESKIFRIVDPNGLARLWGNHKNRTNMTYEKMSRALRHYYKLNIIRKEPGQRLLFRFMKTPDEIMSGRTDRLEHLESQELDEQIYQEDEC
# CRX, sequence (O43186 whole entry): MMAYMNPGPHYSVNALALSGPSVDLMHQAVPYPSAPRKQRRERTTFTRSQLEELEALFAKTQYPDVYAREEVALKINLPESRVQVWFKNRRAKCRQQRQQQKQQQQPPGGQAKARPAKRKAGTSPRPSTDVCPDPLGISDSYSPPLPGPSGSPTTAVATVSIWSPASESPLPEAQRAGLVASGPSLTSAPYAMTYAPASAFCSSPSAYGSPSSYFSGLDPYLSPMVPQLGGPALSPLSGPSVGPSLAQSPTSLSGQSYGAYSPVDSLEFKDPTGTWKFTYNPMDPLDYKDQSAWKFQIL
sequence,measurement,setting,value
ATGGTT,binding signal,FEV,"1.34 fold enrichment (6-mer frequency, TF over GST control)"
same,binding signal,ETV5,"1.31 fold enrichment (6-mer frequency, TF over GST control)"
same,binding signal,HSF1,"1.25 fold enrichment (6-mer frequency, TF over GST control)"
same,binding signal,SPIC,"1.33 fold enrichment (6-mer frequency, TF over GST control)"
same,binding signal,ELF4,"1.32 fold enrichment (6-mer frequency, TF over GST control)"
same,binding signal,ELK4,"1.42 fold enrichment (6-mer frequency, TF over GST control)"
same,binding signal,ETV2,"1.24 fold enrichment (6-mer frequency, TF over GST control)"
same,binding signal,ELF3,"1.38 fold enrichment (6-mer frequency, TF over GST control)"
same,binding signal,CRX,"1.17 fold enrichment (6-mer frequency, TF over GST control)"
same,binding signal,ETV1,"1.42 fold enrichment (6-mer frequency, TF over GST control)"
same,binding signal,ERF,"1.27 fold enrichment (6-mer frequency, TF over GST control)"
same,binding signal,ETV3L,"1.36 fold enrichment (6-mer frequency, TF over GST control)"
same,binding signal,ETS2,"1.36 fold enrichment (6-mer frequency, TF over GST control)"
same,binding signal,SPDEF,"1.18 fold enrichment (6-mer frequency, TF over GST control)"
same,binding signal,ETV7,"1.27 fold enrichment (6-mer frequency, TF over GST control)"
same,binding signal,ELF5,"1.27 fold enrichment (6-mer frequency, TF over GST control)"
same,binding signal,ETV3,"1.34 fold enrichment (6-mer frequency, TF over GST control)"
same,binding signal,ETV6,"1.3 fold enrichment (6-mer frequency, TF over GST control)"
